Assay [1] is described as follows: NFkB reporter suppression in cystic fibrosis bronchial cells – cell-based, uHTS hits, panel, cytotoxicity readout, dose response (AID 624344). The following applies: CF bronchial epithelial cells, PAF-induced NFkB reporter inhibition, with PAF, run 1; at 79 µM (top of the series) unless noted.
Assay in assay [2]: as above
The settings on record: CF bronchial epithelial cells, PAF-induced NFkB reporter inhibition, with PAF, run 2; at 79 µM (top of the series) unless noted.

The values below come from PubChem BioAssay.

With `Cc1cnc(C=O)c2cccc([N+](=O)[O-])c12`, the inhibition was 110% in assay [1] and 106% in assay [2].
The like results for `CN(C)c1ccc(-c2nn3c(-c4ccccc4Cl)nnc3s2)cc1` were, in that order, 102% and 65.9%.
Taken in the same sequence, the figures for `COc1cc(/C=C2\SC(=O)N(CCNC(=O)c3sc4cc(F)ccc4c3Cl)C2=O)cc(OC)c1OC` were 27.5% and 30.8%.
Taken in the same sequence, the figures for `CCOC(=O)c1ccc(-n2[nH]c(-c3ccccc3)cc2=O)cc1` were 113% and 93.3%.
Turning to `CC(C)(C)C(=O)/C(=C/c1ccncc1)n1cncn1`, the inhibition turned out to be 98.3% in assay [1] and 102% in assay [2].
Taken in the same sequence, the figures for `CCOC(=O)c1c(C)cc2c(CO)n[nH]c(=O)c2c1C` were 104% and 95.8%.
For the compound `Cn1c(Sc2ccc(Cl)cc2)c(C=O)c2ccccc21`, the figures for the inhibition in assay [1] and in assay [2] were 119% and 107%, respectively.
Taken in the same sequence, the figures for `O=C(c1ccccc1)C1OC1C(=O)c1ccccc1` (stereo not drawn) were 101% and 109%.
Taken in the same sequence, the figures for `COc1ccc2c(=O)cc(-c3ccncc3)oc2c1OC` were 116% and 103%.
Taken in the same sequence, the figures for `CCn1c(=O)c2c(cnn2C)c2ccccc21` were 117% and 103%.
Consider `CC(=O)Oc1ccc(N(C(C)=O)S(=O)(=O)c2ccc(Cl)cc2)c2ccccc12`, for which the inhibition in assay [1] was determined as 99.9%; in assay [2] it was 108%.
Regarding `O=c1cc(-c2ccccc2Cl)oc2cc(O)cc(O)c12`, the inhibition in assay [1] is 85.2%; in assay [2] it was 93.7%.
The like results for `CCOC(=O)c1[nH]c(C)c(C(=O)N2CCc3ccccc32)c1C` were, in that order, 34.1% and 43.6%.
Taken in the same sequence, the figures for `COc1ccc(OC)c(-c2nnc3n2N=C(c2ccc(OC)c(OCC4CC4)c2)CS3)c1` were 113% and 85.1%.
Consider `COc1cccc(NC(=O)Nc2nnc(CC(=O)Nc3ccccc3)s2)c1`, for which the inhibition in assay [1] stood at 90.4%; in assay [2] it was 85.1%.
Taken in the same sequence, the figures for `CC(C)c1ccccc1NC(=O)COC(=O)c1c2c(nc3ccccc13)CCN(Cc1ccccc1)C2` were 76.4% and 90.6%.
As to `COc1cc(-c2cc(C(=O)Nc3ccc(S(=O)(=O)NCc4ccco4)cc3)c3ccccc3n2)cc(OC)c1OC`, the inhibition in assay [1] is 109%; in assay [2], 102%.
Taken in the same sequence, the figures for `COc1cccc(NC(=O)CN(C)CC(=O)Nc2ccc(C)c([N+](=O)[O-])c2)c1` were 80.7% and 101%.
For `CCN(CC)CCNC(=O)c1ccc(NC(=O)C2CCN(c3ncnc4sc(C)c(C)c34)CC2)cc1`, the inhibition was 112% in assay [1] and 103% in assay [2].
The like results for `Cc1nc([N+](=O)[O-])c(Sc2nc3ccc([N+](=O)[O-])cc3[nH]2)n1Cc1ccccc1` were, in that order, 101% and 112%.
Taken in the same sequence, the figures for `CC(=O)Oc1ccccc1C(=O)Oc1ccc(/C=N/n2cnnc2)cc1` were 106% and 105%.
Taken in the same sequence, the figures for `COc1ccc(OC)c(-c2nnc3n2N=C(c2ccc(OC)c(OC4CCOC4)c2)CS3)c1` (stereo not drawn) were 103% and 107%.
For `Cn1c(N2CCN(C(c3ccccc3)c3ccccc3)CC2)nc2c1c(=O)[nH]c(=O)n2C`, the inhibition in assay [1] stood at 108%; in assay [2] it was 104%.
Taken in the same sequence, the figures for `COc1ccccc1NC(=O)c1cc2c(CO)cnc(C)c2oc1=Nc1ccc(OC)c(OC)c1` were 73.4% and 93.8%.
In the case of `CCCCCCc1cc2cc(C(=O)OCC)c(=O)oc2cc1O`, the inhibition in assay [1] was determined as 106%; in assay [2] it was 117%.
Taken in the same sequence, the figures for `CN(c1ncnc(N)c1[N+](=O)[O-])C1CCS(=O)(=O)C1` (stereo not drawn) were 96.8% and 104%.
On to `COc1ccc(-c2cn[nH]c2-c2ccc(OCc3ccccc3)cc2O)cc1`, for which the inhibition in assay [1] was found to be 99.8%; in assay [2], 114%.
The like results for `CCOc1ccccc1N1CCN(C(=O)c2cc(-c3cc(OC)ccc3OC)nc3ccccc23)CC1` were, in that order, 107% and 104%.
The like results for `CCOC(=O)N1CCC(NC(=O)c2ccc3c(c2)N=C(C)c2c(C)ccc(C)c2S3)CC1` were, in that order, 92.2% and 115%.
The like results for `COc1cc(/C=N/NC(=O)Nc2cccc3nsnc23)cc(OC)c1OC` were, in that order, 89.7% and 82.7%.
With `Cc1c(C(=O)OC2CCCC2)[nH]c2c1C(=O)CC(c1ccco1)C2` (stereo not drawn), the inhibition amounted to 29% in assay [1] and 115% in assay [2].
The like results for `O=[N+]([O-])c1cc([N+](=O)[O-])c2oc(-c3ccccc3)c(Br)c2c1O` were, in that order, 112% and 107%.
Taken in the same sequence, the figures for `Cc1ccc2nc(SCC(=O)Nc3cc(C(F)(F)F)ccc3N3CCOCC3)[nH]c2c1` were 81.3% and 48.5%.
Taken in the same sequence, the figures for `Cc1cccc(NS(=O)(=O)c2ccc(-c3cnc(C4CC4)o3)cc2)c1C` were 105% and 107%.
`CCOc1ccc(C(C(=O)NC2CCCC2)N(C(=O)c2snc(C(N)=O)c2N)c2cccc(O)c2)cc1` (stereo not drawn): the inhibition turned out to be 105% in assay [1] and 96.6% in assay [2].
`CCOc1ccc(Nc2ncnc3ccc([N+](=O)[O-])cc23)cc1`: the inhibition in assay [1] came to 102%; in assay [2], 107%.
As to `CC(NC(=O)OCc1ccccc1)C(=O)Oc1cc2oc(=O)cc(-c3ccccc3)c2cc1Cl` (stereo not drawn), the inhibition in assay [1] and in assay [2] was 103% in each case.
Consider `c1cncc(CNc2ncnc3ccc(-c4ccoc4)cc23)c1`, for which the results for the inhibition in assay [1] and in assay [2] were 113% and 98.2%, respectively.
The like results for `CC1(C)CC(=O)C(C2C3=C(CC(C)(C)CC3=O)Oc3c(Br)cc(Br)cc32)=C(O)C1` (stereo not drawn) were, in that order, 104% and 111%.
Taken in the same sequence, the figures for `Oc1ccc(Cl)cc1Cc1cc(Cl)ccc1O` were 103% and 107%.
Regarding `CC1C(c2ccccc2)OCCN1C(=S)Nc1ccc(S(=O)(=O)N2CCCCC2)cc1` (stereo not drawn), the values for the inhibition in assay [1] and in assay [2] were 100% and 106%, respectively.
For `O=C(CN1C(=O)CCC1=O)Nc1nc(-c2nc3ccccc3s2)cs1`, the figures for the inhibition in assay [1] and in assay [2] were 84.7% and 85.9%, respectively.
The like results for `COc1ccc(OC)c(C2CC(=O)c3c([nH]c(C(=O)OC(C)C)c3C)C2)c1` (stereo not drawn) were, in that order, 51.7% and 64.2%.
Taken in the same sequence, the figures for `CCC1(O)CC2CN(CCc3c([nH]c4ccccc34)C(C(=O)OC)(c3cc4c(cc3OC)N(C=O)C3C(O)(C(=O)OC)C(OC(C)=O)C5(CC)C=CCN6CCC43C65)C2)C1` (stereo not drawn) were 107% and 78.2%.

One may read the inhibition as the drop in the measured response relative to a control, in per cent.
